What was measured:
Test in all cases: PBM binding z-score (relative to random genomic background probes); higher = stronger binding; sequences stand for … in GC…GCGATTGACAGCGTAGAATGAAGG
[1] = system: FXR:RXRa (NR concentration 270 nM, RXRa partner concentration 90 nM)
Outline: (§1)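 Binding z-scores take random background probes as their reference. They come from custom Agilent 4×180K protein-binding microarrays incubated 1 h with ligand-free nuclear receptor dimers, with antibodies against each partner (one per run) detecting binding. Scanned fluorescence was regression-normalized.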

[2] = system: LXRa:RXRa (NR concentration 270 nM, RXRa partner concentration 90 nM)
Outline: as §1

[3] = system: LXRa homodimer (NR concentration 270 nM)
Outline: as §1

[4] = system: LXRb:RXRa (NR concentration 270 nM, RXRa partner concentration 90 nM)
Outline: as §1

[5] = system: LXRb homodimer (NR concentration 270 nM)
Outline: as §1

[6] = system: PPARa:RXRa (NR concentration 270 nM, RXRa partner concentration 90 nM)
Outline: as §1

[7] = system: PPARg:RXRa (NR concentration 180 nM, RXRa partner concentration 90 nM)
Outline: as §1

[8] = system: PPARg:RXRa 270nM:90nM, anti-RXR (NR concentration 270 nM, RXRa partner concentration 90 nM)
Outline: as §1

[9] = system: PPARg:RXRa 30nM:10nM, anti-RXR (NR concentration 30 nM, RXRa partner concentration 10 nM)
Outline: as §1

[10] = system: PPARg:RXRa 90nM:30nM, anti-RXR (NR concentration 90 nM, RXRa partner concentration 30 nM)
Outline: as §1

[11] = system: PPARg:RXRa DBDmut IVT, anti-RXR (DBD mutation: RXRa K156A/R161A, NR concentration 270 nM, RXRa partner concentration 90 nM)
Outline: as §1

[12] = system: PPARg:RXRa IVT, anti-PPARg (NR concentration 270 nM, RXRa partner concentration 90 nM)
Outline: as §1

[13] = system: PPARg DBDmut:RXRa IVT, anti-PPARg (DBD mutation: PPARg1 K132A/R137A, NR concentration 270 nM, RXRa partner concentration 90 nM)
Outline: as §1

[14] = system: PPARg DBDmut IVT, anti-PPARg (DBD mutation: PPARg1 K132A/R137A, NR concentration 270 nM)
Outline: as §1

[15] = system: PPARg homodimer (NR concentration 180 nM)
Outline: as §1

[16] = system: PXR:RXRa (NR concentration 270 nM, RXRa partner concentration 90 nM)
Outline: as §1

[17] = system: PXR homodimer (NR concentration 270 nM)
Outline: as §1

[18] = system: RARa:RXR (NR concentration 270 nM, RXRa partner concentration 90 nM)
Outline: as §1

[19] = system: RARa homodimer (NR concentration 270 nM)
Outline: as §1

[20] = system: RARb:RXRa (NR concentration 270 nM, RXRa partner concentration 90 nM)
Outline: as §1

Sequence | PBM binding z-score [1] | PBM binding z-score [2] | PBM binding z-score [3] | PBM binding z-score [4] | PBM binding z-score [5] | PBM binding z-score [6] | PBM binding z-score [7] | PBM binding z-score [8] | PBM binding z-score [9] | PBM binding z-score [10] | PBM binding z-score [11] | PBM binding z-score [12] | PBM binding z-score [13] | PBM binding z-score [14] | PBM binding z-score [15] | PBM binding z-score [16] | PBM binding z-score [17] | PBM binding z-score [18] | PBM binding z-score [19] | PBM binding z-score [20]
TCAGACAGGTGTAGGTAACTCAGGTACGCAGTCG | 0.401 | 1.02 | 0.205 | 0.34 | -0.0818 | 0.643 | 0.472 | 1.78 | 3.54 | 2.76 | 2.33 | 0.315 | 0.327 | -0.523 | 0.265 | 0.373 | 0.461 | 0.495 | 0.784 | 0.406
ATATGTAGGTTAGCTGGGGTCATTAAGACTAGGC | 4.6 | 5.39 | 2.55 | 4.58 | 1.38 | 5.13 | 5.69 | 4.89 | 2.49 | 4.2 | 7.01 | 6.64 | 3.24 | 2.7 | 2.8 | 5.91 | 3.46 | 5.15 | 1.22 | 3
TCTGCTAGGTCAGTTGGTTAGCTAACGAGCTGCC | 0.851 | 0.567 | -0.601 | 0.643 | 0.257 | 1.05 | 0.0463 | 1.19 | 1.17 | 1.34 | 2.45 | 2.82 | -0.493 | -0.0218 | -0.654 | 0.251 | -0.819 | 0.432 | -1.34 | 3.29
CAGCCTTGGTCAGGGCCAGTATAGGAGGAACGTT | -0.896 | -0.936 | -0.824 | -0.976 | -1.46 | -0.531 | -0.0449 | -0.51 | -0.686 | -0.517 | -0.703 | -0.873 | -1.09 | -1.73 | -1.21 | -0.903 | -0.901 | -0.84 | -0.916 | 0.481
GGAACGAGGGGATTCGAGTTGATAGCATGGCGAT | -0.431 | -0.53 | -0.577 | -0.641 | -0.654 | -0.413 | 0.315 | -0.471 | -0.474 | -0.523 | 0.388 | -0.0839 | -1.62 | -0.321 | -1.3 | 0.0775 | -0.14 | -0.588 | -0.71 | -0.414
CCTCGGAGGACAACAGGAGGTCGGAGCTGCCAGA | -0.0236 | -0.0275 | -0.149 | -0.236 | -0.893 | 0.19 | -0.122 | -0.445 | -0.792 | -1.05 | -0.0819 | -0.232 | -0.343 | -1.52 | -0.189 | 0.00803 | -0.239 | 0.109 | 0.111 | 1.55
TCTTGTTGATCAATAGAGGTTAAGAAAGTGCGCT | 0.549 | 3.17 | 0.564 | 2.1 | 0.134 | 2.02 | -0.0546 | 1.87 | 2.82 | 2.46 | 1.5 | 0.913 | 0.422 | 1.13 | 0.192 | 2.89 | 0.147 | 1.71 | 0.519 | 1.05
TCATATACGTAAACAGGTGAAAGTCCGTAAGTTA | 1.15 | 1.2 | 0.468 | 1.33 | 0.615 | 1.75 | 1.14 | 2.99 | 4.45 | 3.61 | 2.72 | 1.26 | 1.21 | 1.05 | 1.24 | 1.19 | 0.801 | 1.68 | 1.67 | 0.855
GCTAGCAGGCCATTTGGGTCACTCCATGACGGGC | -0.16 | -0.308 | -0.39 | -0.515 | -0.772 | 0.964 | 0.542 | 0.345 | -0.692 | -0.372 | 1.48 | 1.98 | -0.282 | -0.961 | -0.247 | 0.113 | -0.146 | 0.126 | -0.604 | 1.39
TCTCGCAGGACACGAAAGGTCAGAGCTCGACATC | 2.57 | 3.8 | 2.98 | 3.17 | 0.477 | 3.71 | 1.25 | 2.76 | 2.41 | 2.44 | 1.62 | 1.4 | 0.807 | 0.509 | 2.57 | 3.87 | 0.38 | 4.53 | 1.07 | 3.95
ATACCAAGGTGATCGTGCGGTCGTTGATACTAAC | 0.823 | 0.293 | 0.286 | -0.0591 | -0.308 | 0.0191 | 0.122 | 0.0521 | -0.564 | -0.232 | 0.367 | 0.959 | -0.0975 | -0.386 | -0.0029 | 0.16 | 0.0689 | -0.0765 | 0.173 | 0.748
CCGGCTGGGGCAGAAAGGTTACCATACCATCCGG | 0.0889 | 0.439 | -0.422 | 0.64 | -1.29 | 1.61 | 0.79 | 1.64 | -0.158 | 1.06 | -0.851 | -0.138 | -1.63 | -1.34 | 0.44 | 0.704 | -0.199 | 1.52 | -0.576 | 1.85
CCTGCTAGGTCATGGTCACCTAATCTACAGTATG | 3.67 | 2.86 | 0.345 | 2.19 | -0.376 | 3.56 | 3.28 | 3.54 | 1.07 | 2.72 | 5 | 5.09 | 0.83 | 0.207 | 1.89 | 1.82 | -0.294 | 2.75 | -0.115 | 3.98
GATACAGGGCCAGCTAGAGGCCAGAGTATGGAAA | -0.612 | -0.872 | -0.883 | -1.08 | -1.43 | -0.738 | 0.208 | -0.6 | -0.543 | -0.645 | -0.745 | -0.681 | -0.858 | -1.22 | -0.793 | -0.72 | -0.244 | -0.464 | -0.203 | 0.56

Source: the supplement of paper PMC6555819
